SENP8 block-1 – SENP8 protease inhibitors, primary screen, biochemical, luminescence | Sentrin-specific protease 8 (Homo sapiens), Q96LD8 | purified SENP8, Z-RLRGG-aminoluciferin cleavage | inhibition, % at 10 µM | hit rate 1.2% among 330,000 | AID 2540, 2010; in the data active = inhibition above about 50%
Target sequence (Q96LD8 whole entry, looked up): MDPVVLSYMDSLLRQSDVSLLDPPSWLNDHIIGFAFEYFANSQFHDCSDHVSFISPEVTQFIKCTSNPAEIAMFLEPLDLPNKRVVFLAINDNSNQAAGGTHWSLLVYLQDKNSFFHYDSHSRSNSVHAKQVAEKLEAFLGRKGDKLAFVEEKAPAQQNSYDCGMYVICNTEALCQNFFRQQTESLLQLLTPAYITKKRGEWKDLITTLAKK
SENP6 inh – SENP6 protease inhibitors, primary screen, biochemical, luminescence, uHTS | hit rate 1.8% among 330,000 | Recombinant SENP6 catalytic domain, aminoluciferin luminescence | AID 2599, 2010 | inhibition, % at 10 µM;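 active = inhibition above about 50% at the single tested dose, limit read from the data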;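 note: plate controls were DMSO wells with enzyme for no effect and DMSO wells lacking enzyme for full effect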
Target sequence (Q9GZR1 628-1112 limits assumed): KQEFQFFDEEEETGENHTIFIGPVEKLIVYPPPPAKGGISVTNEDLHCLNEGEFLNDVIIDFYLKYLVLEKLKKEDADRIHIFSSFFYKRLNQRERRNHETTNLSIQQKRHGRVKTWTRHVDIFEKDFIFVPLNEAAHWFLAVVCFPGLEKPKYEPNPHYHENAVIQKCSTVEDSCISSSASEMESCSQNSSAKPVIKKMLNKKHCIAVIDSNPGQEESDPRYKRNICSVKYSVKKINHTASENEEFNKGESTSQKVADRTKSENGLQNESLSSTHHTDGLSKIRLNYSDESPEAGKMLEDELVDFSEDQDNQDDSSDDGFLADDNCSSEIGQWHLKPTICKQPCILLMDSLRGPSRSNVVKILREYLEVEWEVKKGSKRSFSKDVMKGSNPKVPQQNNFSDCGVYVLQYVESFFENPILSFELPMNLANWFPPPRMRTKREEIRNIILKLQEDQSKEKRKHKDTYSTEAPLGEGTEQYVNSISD
Platelet DG rel – inhibitors of platelet dense granule secretion, primary screen, cell-based, MLPCN, human platelets; hit rate 0.22% among 300,000; human platelet-rich plasma, SFLLRN dense granule ATP release, luminescence; inhibition, %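 (compounds screened at 7.5 µM in platelet-rich plasma)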;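 active = mean replicate score, as percent of positive control, at or above 50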
SENP7 block – SENP7 protease inhibitors, primary screen, biochemical, luminescence, uHTS. Sentrin-specific protease 7 (Homo sapiens), Q9BQF6. recombinant SENP7, Z-RLRGG-aminoluciferin luminescence, 40 min. inhibition, % at 5 µM. hit rate 1.5% among 330,000. AID 434973, 2010;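 active = inhibition above about 50% at the single test dose, limit read from the data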;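 note: plate controls were DMSO with enzyme for no effect and no enzyme buffer wells for full effect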
HSP90 inh – HSP90 inhibitors, primary screen, cell lysate, luminescence; inhibition, % at 5.6 µM; Heat shock protein HSP 90 (rabbit reticulocyte lysate; luciferase refolding); Rabbit reticulocyte lysate, luciferase refolding luminescence, 3 h; hit rate 0.91% among 290,000;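 active = inhibition above the screen-wide mean plus 3 SD, computed separately per campaign, cut at about 16% in these data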;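 note: 0% = DMSO wells and 100% = 60 µM geldanamycin wells; inhibitors lower the luminescence because luciferase stays unfolded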
SENP8 block-2 – human SENP8 protease inhibitors, primary screen, biochemical, fluorescence, Nedd8 protein substrate, uHTS. recombinant SENP8. inhibition, % at 20 µM. hit rate 0.64% among 360,000. AID 602440, 2012; in the data active = inhibition mostly above about 40%, no sharp cut-off; inactive = mostly below about 27%
* hit, by the source's call; i = inactive; · = no result given. An excerpt weighted towards active compounds, which were near 2.8% of everything screened.

SMILES | SENP8 block-1 | SENP6 inh | Platelet DG rel | SENP7 block | HSP90 inh | SENP8 block-2
COc1ccc(NC(=O)Nc2ccccc2SC)c(OC)c1 | 2.3 | 11.5 | 3.6 | 6.5 | -1.4 | 8.3
O=C(Nc1ncccc1O)c1ccc2ccccc2c1 | -5.0 | 12.4 | -5.2 | 31.9 | 16.9* | 1.7
CC(NC(=O)C(C)(C)C)C(c1cccs1)N1CCOCC1 (stereo unspecified) | 3.7 | -1.6 | 12.9 | 3.5 | -2.2 | 28.0
N#Cc1cc2cc3c(cc2nc1SCC(=O)N1CCCC1)OCCO3 | -0.8 | -17.1 | -8.0 | 0.0 | 2.2 | -144.5
CCN(CC)S(=O)(=O)c1ccc2c(c1)nc(CCC(=O)O)n2C | 4.8 | -13.0 | 60.5* | 0.5 | -2.7 | 12.2
COc1ccc(N/N=C(\C=N\O)C(=O)c2ccc(OC)cc2)cc1 | -3.4 | -25.5 | -4.3 | 5.0 | 3.8 | 44.2*
O=C(NCc1ccncc1)C1CCN(S(=O)(=O)c2ccc(Cl)c(C(F)(F)F)c2)CC1 | -0.9 | -2.5 | · | -13.6 | · | 6.4
CC(C)(CO)NCC(O)COc1ccc2c(c1)CCC2 (stereo unspecified) | -0.3 | -3.9 | 50.6* | 7.0 | 2.6 | 4.3
Oc1[nH]c2ccccc2c1C=Nc1ccccc1 | 46.5 | 67.1* | 18.4 | 62.1* | -2.4 | 38.2
O=C(O)c1ccc(N=Nc2c(O)[nH]c3cc(Cl)ccc23)cc1 | 94.6* | 97.4* | 9.2 | 96.8* | 3.1 | 37.1
O=C(N/N=C\c1ccc(Oc2ccccc2)cc1)c1csnn1 | 71.4* | 74.9* | 17.5 | 76.7* | 3.6 | -0.2
CC(=O)c1cc2c(cc1C)CCCC2(C)C | · | · | · | · | · | 1.5
Cc1ccc(C(=O)N2C(=O)c3cccc(N)c3C2=O)o1 | -1.6 | 82.3* | 3.6 | 3.8 | 0.2 | -108.4
Cc1cc2nn(-c3ccc(F)cc3)nc2cc1N | 70.5* | 76.1* | 32.2 | 5.8 | 1.2 | -335.3
Cc1[nH]n(-c2ccccc2)c(=O)c1N=Nc1ccc(F)cc1 | 5.8 | -2.5 | 3.2 | 5.8 | 2.4 | 37.6
CN(CCC(=O)c1ccccc1)CCC(=O)c1ccccc1 | -6.9 | -1.4 | 2.6 | -0.9 | -2.0 | 8.8
COc1ccc(/C=N/OCc2ccc(Br)cc2)c(OC)c1 | 2.9 | 1.2 | -2.0 | -11.6 | 1.4 | 14.6
Cc1c(S(=O)(=O)NC2CCCCCC2)c(=O)n(C)c(=O)n1C | 7.7 | -4.5 | 12.9 | -1.6 | · | 7.3
COCn1c(-c2ccc(OC)c(OC)c2)nc2ccccc21 | -3.1 | 4.0 | -4.2 | 13.7 | -4.3 | -20.1
COc1cc2c(cc1OC)CN(C(=O)c1ccc(Cl)c(S(=O)(=O)N3CCCC3)c1)CC2 | 1.6 | 12.8 | · | 6.1 | · | 5.0
Cc1ccc(S(=O)(=O)N2CCCC2C(=O)O)cc1 (stereo unspecified) | -0.9 | -1.6 | 82.6* | -3.8 | 0.1 | 16.7
O=C1NC2=C(CCc3ccccc32)C(c2ccccc2)N1 (stereo unspecified) | 87.0* | 95.1* | -12.4 | 72.9* | 3.1 | -166.8
COC(=O)C1CN(C(=O)COc2ccc(C)c(C)c2)c2ccccc2O1 (stereo unspecified) | 3.1 | 7.3 | 7.0 | 4.9 | -0.1 | 14.0
COC(=O)/C=C1\OCc2ccc(C)cc21 | · | · | · | · | · | 13.7
Oc1ccc(N=Nc2cccc(Cl)c2)cc1C=Nc1ccc(N2CCOCC2)cc1 | · | · | 0.5 | · | -0.6 | 52.6*
SMILES | SENP8 block-1 | SENP6 inh | Platelet DG rel | SENP7 block | HSP90 inh | SENP8 block-2
Cc1ccc(NC(=O)c2csc(-c3ccccc3)c2C)cc1 | · | · | · | · | 34.0* | 9.8
CC(=O)c1cccc(-n2nnnc2SCC(=O)N2CCCC2)c1 | -2.7 | -8.9 | 50.2* | 0.5 | -5.3 | 13.3
Cc1ccc(NC(=O)C2COc3ccccc3O2)cc1S(=O)(=O)N1CCOCC1 (stereo unspecified) | 1.4 | -14.8 | · | -2.4 | · | 10.9
COC(=O)C1=C(C(=O)OC)SC(=C2C(=S)C(C)(C)N(C(=O)C3CC3)c3ccccc32)S1 | -5.3 | 9.7 | -25.9 | 10.4 | 4.9 | 41.7*
NC1=C(Cl)C(=O)c2ccccc2C1=O | · | · | · | · | · | 82.9*
N#C/C(=C(/O)COc1ccc(Cl)cc1)c1nc2ccccc2s1 | 80.9* | 93.1* | 7.1 | 1.3 | -0.1 | 6.7
COc1ccc(C(=O)N2CCOCC2c2cc(C(=O)NCc3ccccc3)no2)cc1 (stereo unspecified) | · | · | · | · | · | 10.1
CN(Cc1cnn(C)c1)Cc1nc(Cc2ccccc2Cl)no1 | -0.3 | 4.7 | 0.8 | -3.6 | 0.9 | 7.6
CCOC(=O)C(C(=O)OCC)c1cc(Br)c2noc3c2c1C(=O)c1ccccc1-3 | 21.7 | 65.4* | -30.4 | 23.4 | 0.9 | 87.1*
O=C(Nc1c(Cl)cccc1Cl)c1cc(-c2ccco2)on1 | 4.5 | -23.6 | -9.5 | -2.5 | -0.2 | -1.6
N#Cc1ccc(C=NN2CCCCCC2)cc1 | · | · | · | · | · | 5.1
COc1ccc([C@H]2C[C@H](n3cc(COC(=O)c4ccccc4)nn3)[C@@H](O)CN2CC2CCCCC2)cc1 | · | · | · | · | · | -2.4
NS(=O)(=O)c1ccc(NC(=O)C2C3C=CC(C3)C2C(=O)O)cc1 (stereo unspecified) | 5.3 | 10.0 | -0.4 | 2.7 | -3.7 | 0.0
O=c1[nH]c(Nc2ccccn2)cc2ccccc12 | 87.2* | 91.2* | 2.5 | 93.4* | · | -499.3
Cc1cccc2c(=O)n3c(cc12)-c1[nH]c2ccccc2c1CC3 | · | · | · | · | · | i
CCCc1nnc2n1N=C(c1ccc(C)cc1)CS2 | -3.2 | -1.5 | -7.4 | 1.3 | 0.6 | 2.4
O=C(O)c1ccc(-c2nc3ccccc3[nH]2)cc1 | 62.5* | 75.1* | 16.1 | 73.0* | -8.5 | -447.8
CCN1CCN(C(CNS(=O)(=O)c2ccc(Br)cc2)c2cccnc2)CC1 (stereo unspecified) | 0.5 | 1.7 | -7.2 | 8.4 | -2.0 | 4.0
COC(=O)c1ccccc1NC(=O)COC(=O)c1ccccc1N=Nc1ccc(N(C)C)cc1 | -0.3 | -7.4 | -10.1 | 3.3 | -6.5 | 42.1*
COc1ccc(C(=O)Nc2ccc(NC(=O)c3ccco3)cc2)cc1 | 1.3 | -21.7 | 12.6 | 6.9 | -1.7 | 6.8
CCc1ccc(Nc2nnc(SCC(=O)NCCN3C(=O)CSC3=O)s2)cc1 | 22.7 | 51.6* | -8.3 | 43.2 | -2.9 | 1.1
CN1CCN(c2ccc(NC(=O)c3ccc(Br)o3)cc2)CC1 | 32.9 | 56.9* | 11.3 | 47.3 | -2.6 | 5.0
N#C/C(=C(/O)c1ccc(F)cc1)c1nc2ccccc2s1 | 81.8* | 87.2* | 2.6 | 50.9* | -7.5 | -2.3
Cc1nnc(NC(=O)CSc2nc3ccccc3o2)s1 | -4.6 | 0.6 | -1.2 | -0.3 | 1.0 | -0.2
